Read-out in test [1]: E-selectin (Homo sapiens) (UniProt P16581)
Kind of test: BSK_3C_Eselectin: BioMAP Diversity Plus: 3C Assay for Eselectin Biomarker Activity (AID 2283015).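 On outcome: cell surface E-selectin protein quantified by ELISA 24 h after dosing.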 As to conditions: primary human endothelial cells (HUVEC); actives raise or lower the signal. The gist of the method: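 Primary human umbilical vein endothelial cells (3C system), read 24 h after compound addition; E-selectin measured by ELISA. Bidirectional curve fitting against DMSO baseline; cytotoxicity by parallel SRB total-protein staining.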

Read-out in test [2]: Interleukin-1 alpha (IL1a), IL1A (gene 3552)
Nature of the test: BSK_BE3C_IL1a: BioMAP Diversity Plus: BE3C Assay for Interleukin-1 alpha (IL1a) Biomarker Activity (AID 2283016). To be noted: primary human bronchial epithelial cells; actives raise or lower the signal. Summed up: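 ELISA read-out of IL-1a from human lung bronchial epithelial primary cells, 24 h post-dose. Gain or loss of signal fitted relative to DMSO negative control.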

Read-out in test [3]: Monocyte Chemoattractant Protein-1 (MCP1), CCL2 (gene 6347)
Kind of test: BSK_3C_MCP1: BioMAP Diversity Plus: 3C Assay for Monocyte Chemoattractant Protein-1 (MCP1) Biomarker Activity (AID 2283017). As to conditions: primary human endothelial cells (HUVEC); actives raise or lower the signal. The gist of the method:
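Human umbilical vein endothelial cells (3C system) exposed to chemicals for 24 h; MCP-1 quantified by ELISA against the DMSO baseline with bidirectional fitting, and parallel SRB staining used to assess cytotoxicity.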

Read-out in test [4]: Monocyte Chemoattractant Protein-1 (MCP1), CCL2 (gene 6347)
Nature of the test: BSK_4H_MCP1: BioMAP Diversity Plus: 4H Assay for Monocyte Chemoattractant Protein-1 (MCP1) Biomarker Activity (AID 2283018). As to conditions: primary human endothelial cells (HUVEC); actives raise or lower the signal. The gist of the method:
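HUVEC primary cells, 24 h post-dose, MCP-1 by ELISA. Gain or loss of signal fitted bidirectionally vs DMSO baseline. Cytotoxicity: SRB stain (0.1% after 10% TCA fixation), read 560 nm, parallel cultures.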

Read-out in test [5]: Human Leukocyte Antigen - DR isotype (HLADR), HLA-DRA (gene 3122)
Kind of test: BSK_3C_HLADR: BioMAP Diversity Plus: 3C Assay for Human Leukocyte Antigen - DR isotype (HLADR) Biomarker Activity (AID 2283019).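 On outcome: ELISA of cell-surface HLA-DR on HUVEC 24 h after dosing.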 As to conditions: primary human endothelial cells (HUVEC); actives raise or lower the signal. The gist of the method:
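HUVEC monoculture, HLA-DR measured by ELISA 24 h after chemical dosing. Fitted bidirectionally against DMSO baseline; parallel SRB staining assessed cytotoxicity, with 3C proliferation read by SRB at 48 h.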

Read-out in test [6]: Interleukin-8 (IL8), CXCL8 (gene 3576)
Nature of the test: BSK_3C_IL8: BioMAP Diversity Plus: 3C Assay for Interleukin-8 (IL8) Biomarker Activity (AID 2283020). To be noted: primary human endothelial cells (HUVEC); actives raise or lower the signal. Summed up: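 HUVEC, 3C stimulation; 24 h compound exposure; IL-8 read by ELISA; gain or loss of signal fitted relative to DMSO control.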

Read-out in test [7]: Monokine induced gamma interferon (MIG), CXCL9 (gene 4283)
Kind of test: BSK_3C_MIG: BioMAP Diversity Plus: 3C Assay for Monokine induced gamma interferon (MIG) Biomarker Activity (AID 2283021).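 On AC50: MIG protein level measured by immunoassay in the treated endothelial cultures.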 To be noted: primary human endothelial cells (HUVEC); actives raise or lower the signal. Summed up: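 HUVEC, 3C system; 24 h chemical exposure; MIG by ELISA; bidirectional fit vs DMSO baseline.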

Test [8] in a line: BSK_3C_SRB: Viability Assessment in the BioMAP Diversity Plus: 3C Assay (AID 2283023).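 Further: fitted both ways against DMSO so a hit may be signal rise or drop.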 To be noted: primary human endothelial cells (HUVEC). Summed up: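 Human umbilical vein endothelial cells in the 3C system, treated 24 h. Total protein measured by 0.1% sulforhodamine B staining after 10% TCA fixation, read at 560 nm; bidirectional fit versus DMSO.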
Read-out in test [9]: Matrix Metallopeptidase 1 (MMP1), MMP1 (gene 4312)
Kind of test: BSK_BE3C_MMP1: BioMAP Diversity Plus: BE3C Assay for Matrix Metallopeptidase 1 (MMP1) Biomarker Activity (AID 2283024). As to conditions: primary human bronchial epithelial cells; actives raise or lower the signal. Summed up: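 ELISA read-out of MMP1 in human lung bronchial epithelial primary cultures, 24 h post-dose; bidirectional curve fit vs DMSO baseline, gain or loss of signal scored.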

A short description of test [10]: BSK_3C_Vis: BioMAP Diversity Plus: 3C Assay for Morphology Visualization (AID 2283025).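 Further: fitted both ways so gain or loss versus DMSO counts.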 As to conditions: primary human endothelial cells (HUVEC). Summed up: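 HUVEC, 3C system; light microscopy of morphology at 24 h post-dose. Bidirectional fit vs DMSO baseline. Secondary readout, background-control function.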
Read-out in test [11]: Pselectin, SELP (gene 6403)
Kind of test: BSK_4H_Pselectin: BioMAP Diversity Plus: 4H Assay for Pselectin Biomarker Activity (AID 2283026). To be noted: primary human endothelial cells (HUVEC); actives raise or lower the signal. The gist of the method: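 HUVEC, 24 h chemical exposure; P-selectin read by ELISA. Bidirectional curve fit vs DMSO baseline; gain or loss of signal scored.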

Test [12] in a line: BSK_4H_SRB: Viability Assessment in the BioMAP Diversity Plus: 4H Assay (AID 2283027).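 Further: cells exposed to compound for 24 h before staining.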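 On AC50: curves fitted both ways versus DMSO so AC50 may be loss or gain.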 To be noted: primary human endothelial cells (HUVEC). The gist of the method:
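HUVEC, 24 h post-dose; 10% TCA fix, 0.1% SRB stain, A560 nm. Total protein = overt cytotoxicity, parallel to biomarker read. Bidirectional fit vs DMSO baseline.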

The nature of test [13]: BSK_BE3C_SRB: Viability Assessment in the BioMAP Diversity Plus: BE3C Assay (AID 2283028).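 On AC50: fitted both ways so AC50 may mark signal gain or loss versus DMSO.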 As to conditions: primary human bronchial epithelial cells. Summed up:
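Human bronchial epithelial primary cells in confluent culture, 24 h after chemical dosing; total protein by 0.1% SRB staining after 10% TCA fixation, read at 560 nm. Bidirectional fitting versus DMSO baseline.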

Read-out in test [14]: Thrombomodulin, THBD (gene 7056)
Kind of test: BSK_3C_Thrombomodulin: BioMAP Diversity Plus: 3C Assay for Thrombomodulin Biomarker Activity (AID 2283029). To be noted: primary human endothelial cells (HUVEC); actives raise or lower the signal. The gist of the method: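 HUVEC, 3C conditions; compound 24 h; thrombomodulin by ELISA; bidirectional curve fit vs DMSO baseline; parallel SRB total-protein staining for cytotoxicity.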

Read-out in test [15]: Urokinase-type plasminogen activator receptor (uPAR), PLAUR (gene 5329)
Kind of test: BSK_4H_uPAR: BioMAP Diversity Plus: 4H Assay for Urokinase-type plasminogen activator receptor (uPAR) Biomarker Activity (AID 2283030). As to conditions: primary human endothelial cells (HUVEC); actives raise or lower the signal. The gist of the method: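 Human umbilical vein endothelial cells in the 4H system, 24 h after chemical dosing. Cell-surface uPAR measured by ELISA, fitted in both directions versus DMSO; cytotoxicity checked by SRB total protein in parallel cultures.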

Read-out in test [16]: Vascular endothelial growth factor receptor 2 (Homo sapiens) (UniProt P35968)
Nature of the test: BSK_4H_VEGFRII: BioMAP Diversity Plus: 4H Assay for Vascular endothelial growth factor receptor 2 (VEGFR2) Biomarker Activity (AID 2283031). To be noted: primary human endothelial cells (HUVEC); actives raise or lower the signal. Summed up:
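Primary human umbilical vein endothelial cells (4H system), 24 h exposure; cell-surface VEGFR2 measured by ELISA. Bidirectional fitting versus DMSO; cytotoxicity checked in parallel by SRB total-protein staining.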

Read-out in test [17]: Human Leukocyte Antigen - DR isotype (HLADR), HLA-DRA (gene 3122)
Kind of test: BSK_BE3C_HLADR: BioMAP Diversity Plus: BE3C Assay for Human Leukocyte Antigen - DR isotype (HLADR) Biomarker Activity (AID 2283032). To be noted: primary human bronchial epithelial cells; actives raise or lower the signal. The gist of the method: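 Primary human bronchial epithelial cells (BE3C); 24 h chemical exposure; HLA-DR by ELISA; bidirectional curve fit vs DMSO baseline.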

Test [18] addresses human Vitamin D Receptor (VDR), VDR (gene 7421) (UniProt P11473). Kind of test: ATG_VDR_TRANS: Attagene TRANS-FACTORIAL HepG2 Assay for human Vitamin D Receptor (VDR) (AID 2283022; active means hit-call score of the fitted dose curve at least 0.9, where 1 is the maximum). The gist of the method:
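HepG2 cells were transiently transfected with GAL4-UAS reporter units and a chimeric VDR-Gal4 construct, then dosed for 24 hours. Reporter mRNA was quantified by RT-PCR, fluorescent labeling, HpaI digestion and capillary electrophoresis; gain of signal analysed vs DMSO.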

Several values for one entry are separate records, joined by “and”; a condition that tells them apart may be missing. Identical values can stand only once. Results filed as inconclusive are left out. The source holds several records for some structures; these can differ, active in one and inactive in another. Activity calls are given as the source filed them. How the source made its calls, unless noted: active means hit-call score of the fitted dose curve at least 0.9, where 1 is the maximum; inactive means score below 0.9.

Usually AC50 stands for the midpoint of the concentration-response curve, whichever way the signal moves.

Sequence of human Vitamin D Receptor (VDR), VDR (gene 7421) (P11473 whole entry, looked up, the tested form may be a part): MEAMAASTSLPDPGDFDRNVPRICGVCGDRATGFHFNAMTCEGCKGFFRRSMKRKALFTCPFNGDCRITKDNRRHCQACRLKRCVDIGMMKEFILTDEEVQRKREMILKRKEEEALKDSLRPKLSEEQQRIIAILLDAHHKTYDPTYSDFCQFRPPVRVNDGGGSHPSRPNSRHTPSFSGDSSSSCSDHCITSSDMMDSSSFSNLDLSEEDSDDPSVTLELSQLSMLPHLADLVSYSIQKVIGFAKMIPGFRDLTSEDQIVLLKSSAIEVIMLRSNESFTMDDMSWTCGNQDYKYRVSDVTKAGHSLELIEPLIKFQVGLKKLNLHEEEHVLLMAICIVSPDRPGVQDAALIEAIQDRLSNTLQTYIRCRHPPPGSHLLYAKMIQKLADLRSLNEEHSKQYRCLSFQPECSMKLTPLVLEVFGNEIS
Sequence of E-selectin (Homo sapiens) (P16581 whole entry, looked up): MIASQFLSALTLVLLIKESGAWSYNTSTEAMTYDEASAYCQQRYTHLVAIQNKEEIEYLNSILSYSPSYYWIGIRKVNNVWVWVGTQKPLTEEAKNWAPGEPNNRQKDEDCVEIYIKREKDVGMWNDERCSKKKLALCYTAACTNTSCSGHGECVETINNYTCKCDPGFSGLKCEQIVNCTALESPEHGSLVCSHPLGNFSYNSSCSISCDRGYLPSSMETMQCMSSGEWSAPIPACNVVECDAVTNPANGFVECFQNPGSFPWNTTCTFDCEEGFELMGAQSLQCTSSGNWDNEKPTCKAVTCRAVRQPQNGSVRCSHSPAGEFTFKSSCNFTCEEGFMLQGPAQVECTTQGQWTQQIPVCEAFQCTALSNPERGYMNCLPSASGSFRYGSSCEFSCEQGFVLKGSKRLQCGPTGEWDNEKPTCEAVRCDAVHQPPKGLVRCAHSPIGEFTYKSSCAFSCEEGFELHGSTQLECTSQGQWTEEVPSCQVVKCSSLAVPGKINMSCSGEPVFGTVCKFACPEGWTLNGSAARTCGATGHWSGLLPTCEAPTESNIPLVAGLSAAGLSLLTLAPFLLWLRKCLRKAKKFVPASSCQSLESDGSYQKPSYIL

Take `c1ccc2c(c1)ccc1ncccc12`: the AC50 in test [1] is 16.4 µM (active); in [2], 20 µM (active); in [3], 5.9 µM (active); in [5], 20 µM (active); in [8] it was 14.3 µM (active); in test [10], 38.9 µM (active). The AC50 in [11], in test [12] and in test [15] was 20 µM (active) throughout. Also, the outcome in [4], in test [6], in test [7], in test [9], in test [13] and in test [14] was inactive. Also, the outcome in test [16] and in test [17] was inactive.

`CC(C)=CC1CC(C)CCO1` (configuration not stated): in test [18], the call was inactive.

Regarding `O=C(O)CC(C(=O)O)C(CC(=O)O)C(=O)O` (configuration not stated), in test [18], the outcome was inactive.

Turning to `CCO[Si](C)(OCC)OCC`, the outcome in [1], in [2], in test [3], in test [4], in test [5] and in test [6] was inactive. Moreover, the outcome in test [7], in [8], in test [9], in [11], in test [12] and in [13] was inactive. Further, the outcome in test [14], in [15], in test [16] and in [17] was inactive.

With `CCCCCC(C)O` (configuration not stated), in test [18], the compound was classed as inactive.

For `C=C(C)C(=O)OCCO`, in test [18], the result was inactive.

For `O=C(/C=C/C=C/c1ccc2c(c1)OCO2)N1CCCCC1`, in test [18], the call was inactive.

`CC(=O)OCC(C)OC(C)=O` (configuration not stated): the outcome in test [18] was inactive.

For the compound `O=c1n(CCO)c(=O)n(CCO)c(=O)n1CCO`, the result in [18] was inactive.

Turning to `CC/C=C\C/C=C\C/C=C\CCCCCCCC(=O)O`, in [18], the result was inactive.

In the case of `CCCCC/C=C\C/C=C\CCCCCCCC(=O)OC`, the half-maximal activity concentration (AC50) was 29.6 µM (active) in test [1]; 20 µM (active) in [2]; 34.4 µM (active) in [3]; 28.7 µM (active) in [5]; 31.4 µM (active) in [7]; 37.5 µM (active) in [10]. Besides, the concentration at half-maximal activity (AC50) in test [11] is 20 µM (active); in test [12] it was 20 µM (active); in [17], 18.8 µM (active). Also, the outcome in test [4], in test [6], in test [8], in test [9], in [13] and in [14] was inactive. Further, the outcome in [15] and in [16] was inactive.

On to `CC(C)c1ccc2c(c1)CC[C@H]1[C@](C)(CN)CCC[C@]21C`, for which the call in test [18] was inactive.

Take `C=CC(C)(C)C`: the compound was called inactive in test [18].

As for `CCCCCCCCCCCCCOP(=O)(O)O`, the outcome in test [18] was inactive.

Turning to `COC(=O)/C=C/C(C)=C\C=C\C(C)=C\C=C\C=C(C)\C=C\C=C(C)\C=C\C(=O)O`, the call in test [18] was inactive.

For `C=CC(=O)OCCOC1C2CCC1C1CC=CC12` (configuration not stated), in [18], the compound was classed as inactive.

For the compound `CCOC(=O)N1CCC(=C2c3ccc(Cl)cc3CCc3cccnc32)CC1`, the compound was called inactive in test [18].

Turning to `CCOC(F)(F)C(F)(F)C(F)(F)C(F)(F)F`, the call in test [18] was inactive.

Regarding `CCOC(=O)c1ccccc1C(=C1C=C(Br)C(=O)C(Br)=C1)c1cc(Br)c(O)c(Br)c1`, the half-maximal activity concentration (AC50) in test [1] is 21 µM (active) and 19.9 µM (active); in test [2], 4.38 µM (active) and 4.46 µM (active); in test [3], 21.6 µM (active) and 20.9 µM (active); in test [4], 15.5 µM (active) and 13.5 µM (active); in [5], 19.5 µM (active) and 16 µM (active); in [6], 20.2 µM (active) and 21.7 µM (active). Besides, the AC50 is 23.6 µM (active) and 21.7 µM (active) in [7]; 21.7 µM (active) and 23.7 µM (active) in test [8]; 21.9 µM (active) and 19.8 µM (active) in [11]; 19.1 µM (active) and 20.3 µM (active) in [12]; 12.5 µM (active) in test [13]; 18.5 µM (active) and 19.2 µM (active) in test [14]. For the same compound, the AC50 in [15] was 15.6 µM (active) and 15.8 µM (active); in test [17] it was 4.71 µM (active) and 4.54 µM (active). Besides, the result in test [9], in [13] and in [16] was inactive.

The values are drawn from PubChem BioAssay (EPA / NIEHS).
